From PubChem
Rows were chosen to be rich in hits. Some 18% of all compounds tested hit in one or more screens of this group.
PLK1 PBD inh = blocks phosphopeptide binding to human PLK1 polo-box domain; 360,000 tested, 2.8% active; Potency, µM, for inactives: max response, negative = inhibition, actives largely listed as inhibitors; Plk1 PBD binding of FITC phosphopeptide, fluorescence polarization; P53350; note: series mostly up to about 57 µM; nearly all actives have a fitted effect of over 65% in size
Target sequence (P53350 whole entry, looked up, the tested form may be a part): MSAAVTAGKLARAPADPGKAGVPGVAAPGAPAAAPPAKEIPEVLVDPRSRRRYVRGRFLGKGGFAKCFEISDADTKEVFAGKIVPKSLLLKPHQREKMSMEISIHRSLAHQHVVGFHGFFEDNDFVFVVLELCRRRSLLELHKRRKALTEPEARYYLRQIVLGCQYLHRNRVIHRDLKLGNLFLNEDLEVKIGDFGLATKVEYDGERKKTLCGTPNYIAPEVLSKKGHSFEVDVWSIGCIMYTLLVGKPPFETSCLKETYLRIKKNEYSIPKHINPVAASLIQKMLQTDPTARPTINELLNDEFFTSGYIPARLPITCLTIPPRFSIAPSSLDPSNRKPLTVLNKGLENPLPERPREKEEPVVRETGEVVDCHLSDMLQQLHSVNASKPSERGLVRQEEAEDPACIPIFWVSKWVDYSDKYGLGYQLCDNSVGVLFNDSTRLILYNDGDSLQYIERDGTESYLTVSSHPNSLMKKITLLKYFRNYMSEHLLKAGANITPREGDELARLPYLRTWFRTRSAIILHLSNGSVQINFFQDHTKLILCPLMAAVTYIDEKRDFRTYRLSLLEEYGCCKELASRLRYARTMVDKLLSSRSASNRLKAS
TDP1 block = TDP1 (human) enzyme inhibition; Q9NUW8; recombinant TDP1, AlphaScreen DNA substrate cleavage; Potency, µM (series often up to 130 µM), for the others: top-dose activity change, negative = inhibition, hits mostly inhibitors; 350,000 tested, 0.28% active; AID 485290; note: nearly all actives have a fitted effect of over 40% in size
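Tdp1 1 nM final; 15 min RT w/ cpd; substrate 15 nM, 5 min; beads 10 ug/ml, 10 min; AlphaScreen read. Neg ctrl: no enzyme.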
DT40 TDP1 no CPT = qHTS for Inhibitors of human tyrosyl-DNA phosphodiesterase 1 (TDP1): qHTS in cells in absence of CPT. DT40 Tdp1-/- hTDP1 cells, no CPT, ATP luminescence, 48 h. Potency, µM (highest dose often 46.2 µM), for inactives: at the top dose activity change, negative = growth inhibition, most hits filed as inhibitors. 420,000 tested, 15% active; note: nearly all actives have a fitted effect of over 55% in size
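A cellular qHTS used chicken DT40 cells lacking endogenous Tdp1 but carrying stably transfected human TDP1. Compounds were applied without camptothecin, and cell growth kinetics were judged by ATP-dependent luminescence after ≥48 hr.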
VDR inhibitor = blocks the human vitamin D receptor; AID 504847; 400,000 tested, 0.93% active; VDR-SRC2-3 peptide fluorescence polarization, 2 h; Potency, µM, inactives show max response, negative = inhibition, usual class: inhibitors; P11473
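Compounds are added to VDR with labelled SRC2-3 coactivator peptide and held 2 h at room temperature. Inhibition of the VDR–peptide interaction is then read as a change in fluorescence polarization.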
DT40 TDP1 CPT = growth inhibition of DT40 Tdp1-/-;hTDP1 cells with camptothecin (screen for TDP1 inhibitors). chicken DT40 Tdp1-/-;hTDP1 cells + 20 nM CPT, ATP luminescence, 48 h. Potency, µM (top dose mostly 46.2 µM), inactives show at the highest dose activity change, negative = growth inhibition, most hits filed as inhibitors. 420,000 tested, 12% active. AID 686979; note: nearly all actives have a fitted effect of over 55% in size
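Chicken DT40 Tdp1-/- cells stably complemented with human TDP1 were seeded at 400 cells/well in medium containing 20 nM camptothecin, exposed to pin-transferred compounds, and grown at 37 °C for at least 48 hr. Viability was read as ATP luminescence.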
KAT2A inh = GCN5L2 (KAT2A) acetyltransferase inhibition. Q92830. GCN5L2 HAT assay, ThioGlo1 CoA-SH fluorescence. Potency, µM (titrated, usually from 58.9 µM), for inactives: top-dose activity change, negative = inhibition, hits mostly inhibitors. 390,000 tested, 0.21% active. AID 504327
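Enzyme at 20nM final was mixed with library compounds for 15 min at room temperature. Peptide H3(1-25) at 75uM, acetyl-CoA at 70uM and ThioGlo1 at 50uM were then added. Plates were read immediately and after 20 min (Ex340nm/Em540nm).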
* hit, by the source's call; [ ] = dose if it differs, or a comment. Calls come from the whole dose curve; as a rule, active = well fitted curve in the direction sought with a large enough effect; inconclusive = small, poorly fitted or top-dose-only effect, or another doubt; inactive = no such curve, though single readings can be large; an effect the other way counts as inactive or inconclusive. % is set by controls: 0 for no effect and ±100 for the full control effect; potency is the fitted concentration of half-maximal effect.

CCN(C(=O)c1ccc(Cl)c(S(=O)(=O)Nc2c(C)n(C)n(-c3ccccc3)c2=O)c1)c1ccccc1 was read as PLK1 PBD inh -8%, TDP1 block 0%, DT40 TDP1 no CPT 2%, VDR inhibitor 1%, DT40 TDP1 CPT -14% and KAT2A inh 4%.
For COc1cccc(/C=N/Nc2ncnc3c2[nH]c2ccc(C)cc23)c1OC the results were PLK1 PBD inh -6%, DT40 TDP1 no CPT 5.8µM*, VDR inhibitor -18%, DT40 TDP1 CPT 2.1µM* and KAT2A inh -20%.
For CCC1(C2CCN(Cc3c(C)[nH]c4ccccc34)CC2)NC(=O)N(Cc2ccc3c(c2)OCO3)C1=O (stereo not drawn) the results were DT40 TDP1 no CPT 16µM* and DT40 TDP1 CPT 23µM*.
Screening CCn1c(=O)c2c(nc(SCC(=O)Nc3ccccc3)n2C)n(C)c1=O returned PLK1 PBD inh -10%, TDP1 block 16%, DT40 TDP1 no CPT -27%, VDR inhibitor -8%, DT40 TDP1 CPT -12% and KAT2A inh -1%.
`COc1ccc(CCNC(=O)CCn2c(=O)c3ccccc3n(Cc3ccccc3C)c2=O)cc1OC` gave TDP1 block 8%, DT40 TDP1 no CPT 18µM*, VDR inhibitor -2%, DT40 TDP1 CPT 15µM* and KAT2A inh -2%.
`CCOc1ccc(NC(=O)c2cc(=O)[nH]c3ccccc23)cc1` gave PLK1 PBD inh -4%, TDP1 block 4%, DT40 TDP1 no CPT 0%, VDR inhibitor 7%, DT40 TDP1 CPT inconclusive and KAT2A inh 2%.
For COc1cccc(-c2sc3ccc(OC)cc3c2-c2ccc(OCCN(C)C)cc2)c1 the results were PLK1 PBD inh -4%, TDP1 block 11%, DT40 TDP1 no CPT 16µM*, VDR inhibitor -17%, DT40 TDP1 CPT 23µM* and KAT2A inh -10%.
For COc1ccc(CCn2c(=N)c(C(=O)NCC3CCCO3)cc3c(=O)n4ccccc4nc32)cc1 (stereo not drawn) the results were PLK1 PBD inh -11%, TDP1 block 2%, DT40 TDP1 no CPT 8.2µM*, VDR inhibitor -18%, DT40 TDP1 CPT 5.8µM* and KAT2A inh -17%.
Screening O=C1Nc2ccc(I)cc2C1=Cc1cc(Br)c(O)c(Br)c1 returned DT40 TDP1 no CPT 11µM* and DT40 TDP1 CPT 10µM*.
Screening c1ccc(Nc2ncnc3sc4c(c23)CCC4)cc1 returned PLK1 PBD inh -2%, TDP1 block 1%, DT40 TDP1 no CPT -27%, VDR inhibitor 1%, DT40 TDP1 CPT inconclusive and KAT2A inh -21%.
For Cc1cccc(C)c1NS(=O)(=O)c1ccc(-c2cnc(C3CC3)o2)cc1 the results were PLK1 PBD inh 3%, TDP1 block 7%, DT40 TDP1 no CPT 0.12µM*, VDR inhibitor -7%, DT40 TDP1 CPT 0.0058µM* and KAT2A inh -4%.
For NS(=O)(=O)c1ccc(N2C(=O)CCCC2=O)cc1 the results were PLK1 PBD inh 1%, DT40 TDP1 no CPT 12% and DT40 TDP1 CPT -2%.
COc1cc(/C=N/NC(=O)c2cccc3ccccc23)cc(OC)c1OC was read as PLK1 PBD inh 30µM*, DT40 TDP1 no CPT inconclusive, VDR inhibitor -15%, DT40 TDP1 CPT -7% and KAT2A inh inconclusive.
COc1ccc(CC(=O)Nc2ccc(S(=O)(=O)N3CCCCC3)cc2)cc1OC was read as PLK1 PBD inh -18%, TDP1 block 10%, DT40 TDP1 no CPT inconclusive, VDR inhibitor 2%, DT40 TDP1 CPT inconclusive and KAT2A inh -12%.
Screening S=C(NC1CCCC1)N1CCN(c2ccccn2)CC1 returned PLK1 PBD inh -7%, TDP1 block -1%, DT40 TDP1 no CPT inconclusive, VDR inhibitor -21%, DT40 TDP1 CPT 2% and KAT2A inh 1%.
For Cc1ccc(-c2nnc(Nc3cccc(Cl)c3)c3ccccc23)cc1S(=O)(=O)NCC1CCCO1 (stereo not drawn) the results were DT40 TDP1 no CPT 4.1µM*, VDR inhibitor -22%, DT40 TDP1 CPT 23µM* and KAT2A inh -1%.
Screening CC(NC(=O)C1CCOCC1)c1nnc2n1CCN(Cc1ccc3ccccc3c1)CC2 (stereo not drawn) returned DT40 TDP1 no CPT -16% and DT40 TDP1 CPT 15%[9.04 µM].
`O=C(Nc1nccs1)c1cccc(N2C(=O)c3cccc4c([N+](=O)[O-])ccc(c34)C2=O)c1` gave PLK1 PBD inh -9%, TDP1 block 4%, DT40 TDP1 no CPT 3.7µM*, VDR inhibitor 5%, DT40 TDP1 CPT 5.2µM* and KAT2A inh -6%[0.501 µM].
`O=C(NCc1ccccc1)C1CCN(c2ncnc3c2nc2n3CCCCC2)CC1` gave TDP1 block 4%, DT40 TDP1 no CPT -9%, VDR inhibitor 4%, DT40 TDP1 CPT -2% and KAT2A inh -3%.
Cc1ccc(-c2noc(C(C)NS(=O)(=O)c3ccc(C)cc3)n2)cc1 (stereo not drawn) was read as TDP1 block 6%, DT40 TDP1 no CPT 21µM*, VDR inhibitor 8%, DT40 TDP1 CPT inconclusive and KAT2A inh -5%.
For CN(C)c1ccc(N=Nc2ccccc2C(=O)OCC(=O)NCC2CCCCC2)cc1 the results were PLK1 PBD inh -7%, TDP1 block 3%, DT40 TDP1 no CPT 21µM*, VDR inhibitor -22%, DT40 TDP1 CPT inconclusive and KAT2A inh -8%.
`COc1ccccc1N(C(=O)CN1C(=O)c2ccccc2S1(=O)=O)C(C(=O)NCC1CCCO1)c1ccc(F)cc1` (stereo not drawn) gave PLK1 PBD inh -7%, TDP1 block 3%, DT40 TDP1 no CPT inconclusive, VDR inhibitor -3%, DT40 TDP1 CPT inconclusive and KAT2A inh 2%.
CCc1noc(C)c1C(=O)OCC(=O)NCc1ccccc1 was read as PLK1 PBD inh 4%, TDP1 block -3%[56.1 µM], DT40 TDP1 no CPT -7%, VDR inhibitor -8%, DT40 TDP1 CPT -13% and KAT2A inh 0%.
For COc1ccc(CNC(=O)Cn2nc([N+](=O)[O-])c(Br)c2C)cc1 the results were PLK1 PBD inh -10%, TDP1 block 3%, DT40 TDP1 no CPT -6%, VDR inhibitor -5%, DT40 TDP1 CPT 3% and KAT2A inh -4%.
`COc1cccc(NC(=O)C(=O)NCCc2csc(-c3ccc(C(F)(F)F)cc3)n2)c1` gave TDP1 block 4%, DT40 TDP1 no CPT -28%, VDR inhibitor 10%, DT40 TDP1 CPT inconclusive and KAT2A inh 1%.
